Experimental data published in publication PMC4336329 (PLoS ONE, 2015).
Out of some 310,000 compounds screened, about 14,000 (4.5%) showed an effect of 50% or more. The effect is printed as a negative number. This excerpt belongs to a sample that is enriched for strong results.

biological target: human ether-à-go-go-related gene (hERG) potassium channel (human, UniProt Q12809); assay: primary screen, population patch clamp on CHO cells stably expressing hERG; higher = less effect of the substance
Sequence (Q12809 whole entry, looked up): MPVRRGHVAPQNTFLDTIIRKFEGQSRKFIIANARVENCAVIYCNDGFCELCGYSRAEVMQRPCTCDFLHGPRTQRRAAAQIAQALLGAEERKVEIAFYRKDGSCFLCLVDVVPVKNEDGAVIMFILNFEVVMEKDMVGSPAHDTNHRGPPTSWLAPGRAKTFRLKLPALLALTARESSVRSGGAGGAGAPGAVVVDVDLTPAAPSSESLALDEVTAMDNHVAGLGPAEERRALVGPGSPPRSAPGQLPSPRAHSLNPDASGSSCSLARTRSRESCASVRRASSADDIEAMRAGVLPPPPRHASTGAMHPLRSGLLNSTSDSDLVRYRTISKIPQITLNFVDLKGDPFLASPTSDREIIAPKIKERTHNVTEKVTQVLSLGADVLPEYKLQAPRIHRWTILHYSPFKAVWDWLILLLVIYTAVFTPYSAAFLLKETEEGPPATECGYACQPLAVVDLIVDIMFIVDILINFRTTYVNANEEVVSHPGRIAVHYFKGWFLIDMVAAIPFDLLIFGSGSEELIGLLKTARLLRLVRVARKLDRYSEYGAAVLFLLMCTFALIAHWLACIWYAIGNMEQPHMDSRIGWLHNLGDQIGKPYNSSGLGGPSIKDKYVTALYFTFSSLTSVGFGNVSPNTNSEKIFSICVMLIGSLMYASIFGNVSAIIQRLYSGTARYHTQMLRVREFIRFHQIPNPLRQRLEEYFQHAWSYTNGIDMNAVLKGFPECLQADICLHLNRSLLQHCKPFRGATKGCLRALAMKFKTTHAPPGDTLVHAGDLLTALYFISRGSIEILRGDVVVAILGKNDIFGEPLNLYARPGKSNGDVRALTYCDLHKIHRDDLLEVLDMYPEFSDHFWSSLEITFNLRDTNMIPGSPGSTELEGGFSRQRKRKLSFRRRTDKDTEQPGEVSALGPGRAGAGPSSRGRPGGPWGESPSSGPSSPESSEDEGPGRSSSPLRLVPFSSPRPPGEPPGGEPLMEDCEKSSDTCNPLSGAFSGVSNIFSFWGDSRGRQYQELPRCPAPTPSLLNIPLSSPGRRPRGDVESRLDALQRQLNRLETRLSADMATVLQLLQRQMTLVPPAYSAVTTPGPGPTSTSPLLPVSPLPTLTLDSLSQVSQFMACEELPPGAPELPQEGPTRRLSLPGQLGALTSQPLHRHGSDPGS
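Further: peak tail current of the secondary pulse compared with the same well before compound.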

SMILES | hERG current change (%, negative = inhibition) at 10uM
CCNC(=S)Nc1cc(OCC)c(NC(=O)c2ccco2)cc1OCC | -1.82%
COC(=O)c1ccccc1NC(=O)N1CCCC1 | -11.9%
CC(C)(C)C(=O)N1CCC(O)(CS(=O)(=O)c2ccc(Cl)c(Cl)c2)CC1 | -5.3%
COc1ccc([N+](=O)[O-])cc1N(CC(O)Cn1nnc2ccccc21)S(=O)(=O)c1ccc(C)cc1 (stereo not shown) | -29.4%
CCOC(=O)C(NC(=O)CC)(Nc1ccccc1)C(F)(F)F (stereo not shown) | 21.9%
CCOC(=O)c1c(NC(=O)COC(=O)CCOc2ccccc2C)sc(C(=O)NC)c1C | 20.1%
COc1ccc(NC(=O)CN2CCN(C(=O)N3CCOCC3)CC2)cc1 | -14.2%
Cc1ccc(C(=O)N/C(=C\c2cccnc2)c2nc3ccccc3[nH]2)cc1 | -19.7%
Cc1ccc2nc(N3CCC(C(=O)O)CC3)nc(-c3ccccc3)c2c1 | -1.95%
Cc1cc(C)c2[nH]c(C(=O)N3CCC(n4nccc4NC(=O)C4CC4)CC3)c(C)c2c1 | -44.6%
N#Cc1nc(COc2cccc(Cl)c2)oc1NCc1ccco1 | -16.8%
COc1cccc(CN2CCCC(N3CCc4ccccc4C3)C2)c1O (stereo not shown) | -17.7%
COc1ccc(Nc2nc(N)c(C(=O)c3ccc(OC)cc3)s2)cc1 | -52.7%
COc1ccc(-c2c[n+](CC(=O)OC3CC(C)CCC3C(C)C)c3n2CCC3)cc1.[Cl-] (stereo not shown) | -69.3%
CCCCNC(=O)c1cc2c(-c3ccc(Cl)cc3)nn(C)c2s1 | -7.09%
CCOC(=O)C1CCN(C(=O)c2ccc(OCC)c(OCC)c2)CC1 | -79.4%
O=C(/C=C/c1ccccc1Cl)N1CCCN(C(=O)/C=C/c2ccccc2Cl)CC1 | -26.1%
O=C(COC(=O)/C=C/c1ccc(F)cc1)NCc1cccs1 | 8.26%
CCn1c(CCNC(=O)c2ccccc2Cl)n[nH]c1=S | 12%
C[C@H](O)[C@@]1(O)CC[C@H]2[C@@H]3CC[C@@H]4C[C@H](O)CC[C@]4(C)[C@H]3CC[C@@]21C | -0.0961%

SMILES | hERG current change (%, negative = inhibition) at 10uM
CCn1ccnc1CN(C)Cc1c(C(=O)N2C[C@@H](C)O[C@@H](C)C2)nc2ccc(Cl)cn12 | 11.6%
O=C(CSc1ncccn1)NCc1ccc2c(c1)OCO2 | 11.9%
O=C(Nc1cccnc1)c1c(O)c2c(n(Cc3ccccc3)c1=O)CCCC2 | 2.61%
C/C(=N/O)c1cc(C(C)(C)C)c(O)c(C(C)(C)C)c1 | 14.6%
COC(=O)Nc1ccc(S(=O)(=O)N2CCC(Cc3ccccc3)CC2)cc1 | 1.4%
COc1ccc(S(=O)(=O)Cc2ccc(C(=O)N3CCCC3)o2)cc1 | 1.74%
Cc1c(C(=O)N2CCC3(CC2)CC(=O)c2ccccc2O3)cccc1[N+](=O)[O-] | -83.2%
Br.CCCn1c(=N)n(CC(=O)c2ccc(Cl)cc2)c2ccccc21 | -53%
COc1ccc(S(=O)(=O)N2CCCC2C(=O)NCc2ccccc2Cl)cc1 (stereo not shown) | -12.4%
O=C(CS(=O)(=O)c1ccccc1)Nc1nc(-c2ccccc2)cs1 | -51.9%
CN1CCC(=O)N([C@H](CN=[N+]=[N-])c2ccccc2)CC1 | 6.65%
CSc1cccc(NC(=O)c2cc(S(=O)(=O)N3CCc4ccccc43)cn2C)c1 | -12.4%
Cc1oc(-c2ccccc2F)nc1CS(=O)CC(=O)NCc1cccs1 (stereo not shown) | -12%
CN1CCN(CC(=O)Nc2ccc([N+](=O)[O-])cc2C(=O)c2ccccc2)CC1 | -84.6%
CC(Sc1nnc2ccccn12)C(=O)NCc1ccc2c(c1)OCO2 (stereo not shown) | 4.95%
CCOc1ccc2nc(N(CCCN(C)C)C(=O)c3ccc4c(c3)CCCC4)sc2c1.Cl | -14.1%
CCn1c2c(c3cc(C(=O)O)ccc31)CCCC2=O | 18.5%
CCCN1Cc2cccc(C(=O)NC(CC(=O)OCC)c3ccc(C)cc3)c2C1=O (stereo not shown) | -81.7%
Cn1c(=O)n(C)c2cc(N3CCOCC3)c(NC(=O)c3cccc(Cl)c3)cc21 | 5.25%
COc1ccc(-c2noc(CN(C(=O)c3cccs3)C(C)C)n2)cc1 | -28.6%

SMILES | hERG current change (%, negative = inhibition) at 10uM
CCN(CC(=O)NCc1ccc(F)cc1)C(=O)CN1CCN(c2cc(Cl)ccc2C)CC1 | -73.1%
O=C(CCC1CCCCC1)N1CCN(Cc2ccc3c(c2)OCO3)CC1 | -67.2%
CCCn1nnc(NC(=O)c2ccc(-c3cccc(Cl)c3)o2)n1 | -55.3%
CCOCCCNC(=O)C1CCN(Cc2cccc(OCc3ccccc3)c2)CC1.O=C(O)C(=O)O | -14.1%
O=C(CNS(=O)(=O)c1ccccc1)NCC(=O)OCc1ccc(Br)cc1 | -6.92%
Br.Cn1c(=N)n(CC(=O)c2ccccc2)c2ccccc21 | -12.4%
CCOC(=O)N1CCN(C(=O)C2CCC(=O)N(Cc3ccc(Cl)cc3)C2)CC1 (stereo not shown) | -40.5%
Nc1nc2ccccc2cc1S(=O)(=O)c1ccccc1 | 16%
COC(=O)CCCC1=CC2=C(c3ccccc3)C(=O)C(C)(OC(=O)C3CCCC3)C(=O)C2=CN1CC1CC1 (stereo not shown) | -39.9%
O=C(Cn1[nH]c(=O)c2ccccc2c1=O)NC1CCN(Cc2ccccc2)CC1 | 0.791%
CCOC(=O)C1CCCN(C(=O)CSc2ccc(NC(C)=O)cc2)C1 (stereo not shown) | 14.9%
N#C/C(=C\N1CCCCC1)S(=O)(=O)c1ccc(Cl)cc1 | 15.6%
Nc1ccccc1C#Cc1ccc([N+](=O)[O-])cc1 | 1.66%
O=C(O)Cn1c(SCCOc2ccccc2)nc2ccccc21 | 0.876%
CCOc1ccc(C(=O)Nn2cnnc2)cc1 | 2.29%
C[C@]12CCC3C(CC[C@H]4CC(O)CC[C@]34C)C1CC/C2=N/NC(=O)c1ccncc1 (stereo partly shown) | -10.8%
O=C(NCC(=O)N1CCN(c2ccccc2F)CC1)c1ccc(Br)o1 | -39.1%
CCOC(=O)C1CCN(C(=O)CN2C(=O)CSc3ccc(S(=O)(=O)N4CCOCC4)cc32)CC1 | -22.6%
